U2OS ROS induce: ROS inducers in U2OS cancer cells, primary screen, cell-based, H2DCF-DA fluorescence | U2OS ROS induction | ROS induction (% of piperlongumine), % at 10 µM | 2% of 46,000 active | AID 624156, 2012; in the data active means ROS induction above about 79%, passing the limit was not always enough;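 further: 0% = DMSO vehicle median and 100% = reference compound median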
* = called active by the depositor. The entries come from a sample that favours hits as a whole.

SMILES	U2OS ROS induce
O=C(CSc1nc2ccccc2c(=O)[nH]1)Nc1ccc2c(c1)OCCO2	7
CCOc1cccc2cc(-c3nc4ccccc4s3)c(=O)oc12	17
COc1ccc(/C=C2\Sc3ccccc3NC2=O)cc1	6
Cc1noc(C)c1NC(=O)Nc1ccc2c(c1)CC(=O)N([C@H](C)CO)C[C@H](C)[C@H](CN(C)Cc1ccc3c(c1)OCO3)O2	4
Cc1ccc(S(=O)(=O)c2cn(Cc3cccc(Cl)c3)c3cc4c(cc3c2=O)OCO4)cc1	98*
COC(=O)COc1cccc(NC(=O)c2ccc(Br)cc2)c1	20
CS(=O)(=O)c1sc(NC(=O)Nc2ccc(Cl)cc2)c2c1C=CCC2	33
COc1ccc(C(=O)Nc2cccc(-c3nc4ccccc4s3)c2)cc1	18
CC1(C)CC(=O)c2sc3nc(-c4ccc(Cl)cc4)cn3c2C1	0
Cc1ccc(S(=O)(=O)Nc2ccc3c(c2)C(=O)N([C@H](C)CO)C[C@H](C)[C@@H](CN(C)Cc2ccc4c(c2)OCO4)OCCCC[C@@H](C)O3)cc1	95*
COc1cc2c(cc1OC)CN(C(=O)[C@H]1[C@@H]3C(=O)O[C@@H](c4ccccc4)[C@@H](c4ccccc4)N3[C@@H](c3ccc(O)cc3)[C@]13C(=O)Nc1ccc(C#CC4(O)CCCCCC4)cc13)CC2	-9
CC(=O)Nc1cc(C(=O)NCCCN2CCC(C)CC2)ccc1S(=O)(=O)c1ccc(Cl)cc1	-1
CCOc1ccc(N=CC2=C(O)CNC2=O)cc1	4
CC(C)NS(=O)(=O)Cc1ccccc1	-8
C[C@@H]1CN([C@@H](C)CO)C(=O)Cc2cc(NC(=O)Nc3ccccc3)ccc2O[C@@H]1CN(C)CC1CCCCC1	95*
CC1(c2ccc(F)cc2)CC(=O)c2cc(O)ccc2O1 (configuration not stated)	-5
CCOC(=O)c1ccc(NC(=O)O[C@H]2[C@H](OC(=O)Nc3ccccc3)[C@@H](OC(=O)Nc3ccccc3)[C@@H](OC)O[C@@H]2CO)cc1	88*
O=C(Cn1cnc2c(nnn2-c2cccc(Cl)c2)c1=O)NC1CCCCC1	-18
COc1cc(O)c2c(=O)cc(-c3ccc(OC)c(-c4c(O)cc(O)c5c(=O)cc(-c6ccc(O)cc6)oc45)c3)oc2c1	179*
CCc1ccc(NC(=O)Cn2cc(S(=O)(=O)c3ccccc3)c(=O)c3ccccc32)cc1	35
C[C@@H]1CN([C@H](C)CO)C(=O)c2cccc(NC(=O)C3CCOCC3)c2O[C@H]1CN(C)Cc1ccc(-c2ccccc2)cc1	100*
C=CCNC(=O)[C@H]1[C@@H]2C(=O)O[C@@H](c3ccccc3)[C@@H](c3ccccc3)N2[C@@H](c2ccc(O)cc2)[C@]12C(=O)Nc1ccc(C#Cc3ccc(OC)cc3)cc12	11
COc1ccc(CCNC(=O)[C@@H]2c3ccccc3C(=O)N(CC34CC5CC(CC(C5)C3)C4)[C@H]2c2ccc(CO)cc2)cc1	16
CC(C)c1nc(N2CCN(C(=S)NC3CCCCC3)CC2)c(C#N)c2c1CCCC2	-8
CSc1nc2c(sc3ccccc32)c(=O)n1-c1ccc(C)cc1	1
SMILES	U2OS ROS induce
C[C@H]1CN([C@@H](C)CO)C(=O)c2cccc(NC(=O)c3ccc(-c4nccs4)cc3)c2O[C@H]1CN(C)Cc1ccc(C(=O)Nc2ccccc2N)cc1	28
C[C@@H]1CCCCO[C@@H](CN(C)S(=O)(=O)c2ccc(Cl)cc2)[C@@H](C)CN([C@H](C)CO)C(=O)c2cc(NS(=O)(=O)c3ccc(F)cc3)ccc2O1	118*
C[C@@H]1CCCCO[C@@H](CN(C)Cc2ccc3c(c2)OCO3)[C@@H](C)CN([C@H](C)CO)C(=O)c2cc(NS(=O)(=O)c3ccccc3)ccc2O1	10
Cc1ccc(NC(=O)Nc2ccc(C(C)(C)C)cc2)cc1	-18
COc1ccc(CCN2C(=S)NC3CC2(C)Oc2c(OC)cc(Br)cc23)cc1OC (configuration not stated)	-8
C[C@H]1CN([C@@H](C)CO)C(=O)c2cccc(NC(=O)c3ccc(-c4nccs4)cc3)c2O[C@H]1CN(C)Cc1ccc(Oc2ccccc2)cc1	38
O=C(Nc1ccc(Br)cc1)C1CC(=O)N(c2ccccc2)C(=Nc2ccccc2)S1 (configuration not stated)	-14
O=C1c2ccccc2NC(c2ccccc2)N1N=C1CCCCCC1 (configuration not stated)	96*
O=C(CN1C(=O)c2ccccc2S1(=O)=O)Nc1ccc(Cl)cc1	-9
O=C1N(Cc2cc(=O)n3ccccc3n2)c2ccccc2S(=O)(=O)N1c1ccc(Cl)cc1	30
C[C@@H]1CCCCO[C@@H](CN(C)C(=O)NC2CCCCC2)[C@@H](C)CN([C@H](C)CO)C(=O)c2cc(NS(C)(=O)=O)ccc2O1	-9
C[C@@H]1CCCCO[C@H](CN(C)C(=O)Nc2cccc3ccccc23)[C@@H](C)CN([C@H](C)CO)C(=O)c2cc(NS(=O)(=O)c3ccccc3)ccc2O1	56
CCOc1ccc(-c2cn3c(n2)sc2cc(C(=O)N4CCN(C)CC4)ccc23)cc1	35
O=C(c1ccco1)N1CCN(Cc2ccc3c(c2)OCO3)CC1	-5
CSc1ccccc1NC(=O)c1cnn2c(C(F)(F)F)cc(-c3ccco3)nc12	171*
C=CCN1C(=O)C2(C(C#N)=C(N)Oc3c2c(=O)oc2ccccc32)c2ccccc21 (configuration not stated)	13
Cc1ccc(CSc2nc3ccccc3c3nc(CCn4nc(C)cc4C)nn23)cc1	-1
Cc1ccc(S[C@]2(C(=O)NCCCN(C)C)CC(=O)N(C3CCCCC3)[C@@H]2c2ccc(CO)cc2I)cc1	6
COc1ccc(-c2cc(OC(=O)c3ccccc3)cc3sc(=O)oc23)cc1	28
O=C(NCc1ccccc1)C(Cc1ccccc1)NS(=O)(=O)c1ccc(Br)cc1 (configuration not stated)	-2
COc1ccccc1N=C(NO)C(=Nc1ccccc1OC)NO	-24
COc1ccc(-c2nnc(SCC(=O)c3ccc(F)cc3)n2-c2ccccc2)cc1OC	15
CC(Oc1ccc(Cl)cc1Cl)C(=O)Nc1nc2c(s1)C(=O)CC(C)(C)C2 (configuration not stated)	0
Cc1ccc(C(=O)Oc2ccc3oc(=O)sc3c2)cc1	-12
NC(=O)C(Cc1ccccc1)N1C(=O)C2C3C=CC(C3)C2C1=O (configuration not stated)	-7
SMILES	U2OS ROS induce
Fc1cccc(Cl)c1CSC1=NCCN1	-13
CCOC(=O)C(C)(C)Sc1nc2c(c(=O)n1-c1ccc(F)cc1)SCC2	33
O=C(Cc1ccccc1)Sc1nc2ccccc2[nH]1	-7
COC(CNC(=O)c1cc(-c2ccccn2)nc2ccc(S(=O)(=O)N3CCC(C)CC3)cc12)OC	-13
COc1cc2c(cc1OC)CN(C(=O)[C@H]1[C@@H]3C(=O)O[C@@H](c4ccccc4)[C@@H](c4ccccc4)N3[C@@H](c3ccccc3OCCO)[C@]13C(=O)Nc1ccc(C#CC4=CCCCC4)cc13)CC2	87*
COc1ccc([Si](C)(C)[C@@H]2[C@@H](CCO)O[C@]3(C(=O)N(Cc4cccc(N5CCOC5=O)c4)c4ccccc43)[C@H]2C)cc1	101*
Cc1nn(-c2ccccc2)nc1CNC(=O)c1ccc(N(C)C)cc1	0
COCCOC(=O)N1C(=O)[C@@]2(c3cc(C#CCCO)ccc31)[C@H](C(=O)N1CCN(c3ncccn3)CC1)[C@H]1C(=O)O[C@H](c3ccccc3)[C@H](c3ccccc3)N1[C@@H]2c1ccccc1OCCO	166*
COCCCNC(=O)[C@@]1(Cc2ccccc2CN=[N+]=[N-])N=C(c2ccc(OCCCO)cc2)O[C@H]1c1ccccc1	26
C[C@H]1CN([C@@H](C)CO)C(=O)Cc2cc(NC(=O)Nc3ccccc3)ccc2O[C@@H]1CN(C)CC1CCCCC1	2
